Laboratory results reported in PubChem BioAssay (EPA / NIEHS).
Activity calls are given as the source filed them. The calls were made as follows: active = hit-call score of the fitted dose curve at least 0.9, where 1 is the maximum; inactive = score below 0.9.

read-out: Nuclear factor NF-kappa-B p105 subunit (Homo sapiens) (UniProt P19838); assay: LTEA_HepaRG_NFKB1: Life Technologies and Expression Analysis (LTEA) Assay for Nuclear Factor Kappa B Subunit 1 (NFKB1) using HepaRG (AID 2283521); settings: mRNA level, 48 h; actives raise or lower the signal;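 as to outcome: TaqMan qRT-PCR transcript normalised to ACTB GAPDH and POLR2A housekeeping genes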
Experimental: LTEA_HepaRG is a cell based, multiplexed-readout assay that uses HepaRG, a human liver cell line, with measurements taken at 48 hours after chemical dosing on a 96-well plate.LTEA_HepaRG_NFKB1 is one of 102 assay component(s) measured in the LTEA HepaRG cell culture assay. It is a marker of Cell proliferation, survival, death.Data from the assay component LTEA_HepaRG_NFKB1 was analyzed into 1 endpoint. This assay endpoint, LTEA_HepaRG_NFKB1, was analyzed with bidirectional fitting relative to DMSO as the negative control and baseline of activity. Using a type of inducible reporter, measures of mRNA induction for gain or loss-of-signal activity can be used to understand regulation of transcription factor activity. To generalize the intended target to other relatable targets, this assay endpoint is annotated to the dna binding intended target family, where the subfamily is NF-kappa B.
A total of 1060 chemcials from the ToxCast library were tested in eight-point concentration-response experiments. Cell culture and cytotoxicity assays were conducted at Thermo Fisher Scientific's Custom Services facility (Madison, WI). A single lot of human HepaRG cells (Thermo Fisher Scientific, Frederick, MD) was used for the cell culture experiments. 96-well format collagen type I coated plates of human HepaRG cells were prepared using established methods. Briefly, cryopreserved HepaRG cells were thawed, plated at a density of approximately 100,000 cells/well in HepaRG Thaw, Plate, and General Purpose media (HPRG770, Thermo Fisher Scientific), and incubated for 48 hours. 0.5% DMSO was selected as vehicle control to balance the requisite need of DMSO in HepaRG cultures to maintain differentiation (for example, baseline metabolism, proportions of hepatocytes vs. cholangiocytes), while enabling further hepatic receptor pathway activation (for example, PXR and CAR) in response to chemical exposure. 48 hours after plating, the culture medium was replaced with HepaRG Serum-Free Incudtion Media. Cells were exposed to each test chemical in duplicate and maintained in CO2 incubators for another 48 hours. Chemical plates were thawed to room temperature and 200x concentrations of treatment groups were prepared. 8-point conentration-reponse curves were made with the highest exposure at 100 uM, followed by half-log dilutions, all in 0.5% DMSO. Each test plate contained variouse controls, induction positive controls (1mM phenobarbital), cytotoxicity positive controls ([…] aflatoxin B1), vehicle controls (0.5% DMSO), and total lysis controls (0.5% DMSO). Cell morphology images were taken using an Essen IncuCyte FLR automated microscope, with six 96-well plates imaged in about 24 minutes. Images were captured and exported and JPEG files. Spent culture media was transfered to black-well plates for the LDH assay, and remaining media was sorted at -80 C for later use. Cells were treated with RLT buffer and frozen until shipped for gene expression analysis. Total RNA was isolated from the cell suspension in 75 uL of Buffer RLT (Qiagen, Germantown, MD 20874) by Quintiles/Expression Analysis (Durham, NC) using a custom isolation procedure. Total RNA from each plate well was transferred to a preamplification plate. Fluidigm's 96.96 Dynamic ArrayTM (Fluidigm, Amsterdam, the Netherlands) technology was used for gene expression analyses by quantitative reverse transcription polymerase chain reaction (qRT-PCR, performed by Quintiles/Expression Analysis, Durham, NC)89. Standard TaqManTM Assays (Applied Biosystems/ThermoFisher Scientific, Foster City, CA) were used to assess the expression of 93 genes selected based on their selectivity and sensitivity to important hepatic receptors known to be modulated by environmental chemicals; importance in human hepatocyte functionality; and hepatotoxicity. […]

Chain of Nuclear factor NF-kappa-B p105 subunit (Homo sapiens) (P19838 whole entry, looked up): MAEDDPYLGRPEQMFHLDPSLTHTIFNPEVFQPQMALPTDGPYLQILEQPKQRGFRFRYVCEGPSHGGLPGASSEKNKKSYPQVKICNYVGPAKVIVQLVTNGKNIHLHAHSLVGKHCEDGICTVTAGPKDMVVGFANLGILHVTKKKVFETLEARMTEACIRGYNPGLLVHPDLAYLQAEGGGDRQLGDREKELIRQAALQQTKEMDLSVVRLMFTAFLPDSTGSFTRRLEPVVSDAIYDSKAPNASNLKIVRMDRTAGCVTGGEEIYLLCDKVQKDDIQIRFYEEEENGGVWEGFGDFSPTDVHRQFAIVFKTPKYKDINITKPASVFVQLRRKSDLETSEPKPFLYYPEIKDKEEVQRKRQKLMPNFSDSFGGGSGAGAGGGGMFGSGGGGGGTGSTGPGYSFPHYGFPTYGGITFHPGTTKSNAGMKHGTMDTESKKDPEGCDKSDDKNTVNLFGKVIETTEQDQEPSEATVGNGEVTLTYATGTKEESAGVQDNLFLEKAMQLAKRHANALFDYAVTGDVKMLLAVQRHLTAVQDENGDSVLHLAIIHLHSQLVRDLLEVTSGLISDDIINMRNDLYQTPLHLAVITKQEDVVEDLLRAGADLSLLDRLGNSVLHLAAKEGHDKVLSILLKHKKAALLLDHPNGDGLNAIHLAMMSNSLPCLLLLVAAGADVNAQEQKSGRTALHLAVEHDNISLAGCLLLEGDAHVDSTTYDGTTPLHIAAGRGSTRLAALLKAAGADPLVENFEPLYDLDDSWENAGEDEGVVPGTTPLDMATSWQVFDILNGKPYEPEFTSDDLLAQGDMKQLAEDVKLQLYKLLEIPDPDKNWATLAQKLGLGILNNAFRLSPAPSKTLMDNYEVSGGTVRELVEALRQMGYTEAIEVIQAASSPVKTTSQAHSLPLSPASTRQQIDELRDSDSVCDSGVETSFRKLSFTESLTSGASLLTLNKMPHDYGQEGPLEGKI

Q: For O=C(O)C1(C(=O)Nc2ccc(Cl)cc2Cl)CC1, which AC50 is on record?
A: 22.9 µM (active)

Q: How did the outcome turn out when CC(C)(c1ccc(O)cc1)c1ccc(O)cc1 was run?
A: inactive

Q: Which outcome does the source give for CCCN(CCC)c1c([N+](=O)[O-])cc(C(F)(F)F)c(N)c1[N+](=O)[O-] here?
A: inactive

Q: How did the AC50 turn out when C[C@]12CC[C@@H]3c4ccc(O)cc4C[C@@H](CCCCCCCCCS(=O)CCCC(F)(F)C(F)(F)F)[C@H]3[C@@H]1CC[C@@H]2O (some centres not stated) was run?
A: 0.0508 µM (active)

Q: How did the outcome turn out when CCC(C)OC(=O)N1CCCCC1CCO (configuration not stated) was run?
A: inactive

Q: Which outcome does the source give for N#CSCSc1nc2ccccc2s1 here?
A: inactive

Q: For CCCCC(CC)CN1C(=O)C2C3C=CC(C3)C2C1=O (configuration not stated), which outcome is on record?
A: inactive

Q: Which outcome does the source give for CCN(Cc1c(F)cccc1Cl)c1c([N+](=O)[O-])cc(C(F)(F)F)cc1[N+](=O)[O-] here?
A: inactive

Q: CCCCOC(=O)[C@@H](C)Oc1ccc(Oc2ccc(C(F)(F)F)cn2)cc1 was tested. Which outcome did it give?
A: inactive

Q: c1ccc(Nc2ccccc2)cc1 was tested. Which outcome did it give?
A: inactive

Q: With c1ccc2[nH]c(-c3cscn3)nc2c1 as the compound, how does the outcome read?
A: inactive

Q: How did the outcome turn out when C#C[C@]1(O)CC[C@H]2[C@@H]3CCC4=CC(=O)CC[C@@H]4[C@H]3CC[C@@]21CC was run?
A: inactive

Q: Which outcome does the source give for CCOC(=O)NCCOc1ccc(Oc2ccccc2)cc1 here?
A: inactive

Q: CCNc1nc(N)nc(Cl)n1 was tested. Which outcome did it give?
A: inactive

Q: For C[C@]12C[C@H](O)[C@H]3[C@@H](CCC4=CC(=O)CC[C@@]43C)[C@@H]1CC[C@@H]2C(=O)CO, which outcome is on record?
A: inactive

Q: CCCCCCC(C)OC(=O)COc1nc(F)c(Cl)c(N)c1Cl (configuration not stated) was tested. Which outcome did it give?
A: inactive

Q: For CCCCOC(=O)C(C)Oc1ccc(Oc2ccc(C(F)(F)F)cn2)cc1 (configuration not stated), which outcome is on record?
A: inactive

Q: For CCSC(=O)N(CC(C)C)CC(C)C, which outcome is on record?
A: inactive

Q: Which outcome does the source give for CC(C)(C)[C@@H](O)[C@@H](Cc1ccc(Cl)cc1)n1cncn1 here?
A: inactive

Q: Which outcome does the source give for O=C(c1ccccc1)C1CCCCC1 here?
A: inactive

Q: For CC(C)CCCCCCc1ccc(O)cc1, which outcome is on record?
A: inactive

Q: Which outcome does the source give for O=C(c1ccc(O)cc1O)c1ccc(O)cc1O here?
A: inactive

Q: For CCCOC(=O)c1ccc(C(=O)OCCC)nc1, which outcome is on record?
A: inactive

Q: O=C(Nc1ccc([N+](=O)[O-])cc1Cl)c1cc(Cl)ccc1O was tested. Which outcome did it give?
A: inactive

Q: With CCCCOCCOCCOCc1cc2c(cc1CCC)OCO2 as the compound, how does the outcome read?
A: inactive

Q: How did the outcome turn out when CCOC(=O)C(C)Oc1ccc(Oc2nc3ccc(Cl)cc3o2)cc1 (configuration not stated) was run?
A: inactive

Q: COC(=O)c1ccccc1C(=O)O was tested. Which outcome did it give?
A: inactive
